APP 5UTR inh: APP translation inhibition; actives 0.82% (n = 190,000); SH-SY5Y APP 5'UTR-luciferase reporter, luminescence; inhibition, % at 2 µM;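 active = inhibition above a set limit, derived from the sample mean plus 3 SD, cut at about 45% in these data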
aSyn 5UTR inh: 5' untranslated region of α-synuclein, MLPCN primary screen. alpha-synuclein 5'UTR reporter, inhibitor activity. actives 0.82% (n = 300,000). AID 1813. inhibition, % (tested at 7.5 µM); in the data active = inhibition above about 60%;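 note: H4 neuroglioblastoma cells stably carrying SNCA 5'UTR luciferase fusion; 0% = DMSO wells and 100% = positive control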
KLF5 inh: suppresses KLF5 promoter-driven expression | inhibition, % at 5 µM | DLD-1 KLF5 promoter-luciferase reporter, luminescence | actives 0.23% (n = 290,000);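 active = inhibition above a per-plate limit of that plate's mean compound inhibition plus 3 SD, cut at about 60% in these data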;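 note: 0% = DMSO wells and 100% = LY294002 at 200 µM; higher means less KLF5 promoter-driven luciferase light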
IEC-6 tox: kills IEC-6 intestinal cells in KLF5 counter-screen; IEC-6 cytotoxicity, luminescence viability; inhibition, % at 5 µM; actives 0.78% (n = 290,000); in the data active = inhibition above about 22%;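 note: 0% = plate median of test compound wells and 100% = cytotoxic reference compound wells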
Ba/F3 V617F tox: lowers viability of Ba/F3 cells expressing EpoR and JAK2V617F; ATP luminescence; inhibition, % at 5.6 µM; actives 1.1% (n = 220,000); AID 1446;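 active = inhibition above the campaign mean plus 3 SD over all tested compounds, cut at about 24% in these data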;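 note: cytokine-independent growth of Ba/F3 cells driven by EpoR plus mutant JAK2; 0% = DMSO-treated cells and 100% = JAK inhibitor I control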
BaF3 tox: reduces parental Ba/F3 cell viability, JAK2V617F counter-screen; inhibition, % at 5.6 µM; actives 1.1% (n = 220,000); CellTiter-Glo ATP luminescence; AID 1486;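 active = inhibition above a per-campaign cutoff, the mean inhibition of all tested compounds plus 3 SD, cut at about 27% in these data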;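 note: 0% = DMSO wells and 100% = JAK Inhibitor I control wells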
* = called active by the depositor; . = no result shown. Sampled rows, rich in hits. Any-hit rate of the full collection: about 2.2%.

SMILES	APP 5UTR inh	aSyn 5UTR inh	KLF5 inh	IEC-6 tox	Ba/F3 V617F tox	BaF3 tox
CCc1ccc(/C=C2\SC(=S)N(CCC(=O)NC3=NCCS3)C2=O)cc1	53*	89*	25	0	-2	-2
O=C(c1cc(F)c(F)cc1Cl)N1CCN(c2ncccn2)CC1	.	-11	19	-2	.	.
COc1ccc(N(Cc2cc3cc(OC)ccc3[nH]c2=O)S(=O)(=O)c2ccc(NC(C)=O)cc2)cc1	.	93*	28	3	.	.
Cc1cc(N2CCN(Cc3cn(C)nc3-c3ccccc3F)CC2)cc(C)n1	81*	91*	28	28*	15	13
Cc1ccc(C(=O)Nc2ccc3c(c2)OCCO3)c(C)c1	.	73*	65*	9	.	.
C=CCNC(=O)CSc1cc([N+](=O)[O-])cc(S(=O)(=O)Cc2ccccc2)c1	-1	6	-6	2	-5	38*
COc1ccc(-c2cn(-c3ccc(Cl)cc3)c3[n+]2CCCCC3)cc1	.	15	0	3	71*	68*
O=C(N/N=C/c1sc(N2CCOCC2)nc1-c1ccccc1)c1cccc(S(=O)(=O)N2CCCC2)c1	-9	99*	-7	-3	18	3
COc1ccc2c(/C=C/c3cc[n+](C)cc3)c[nH]c2c1	.	7	-18	-1	.	.
Cc1c(NS(=O)(=O)c2cc(C(=O)NCCN(C)C)ccc2Cl)c(=O)n(-c2ccccc2)n1C	.	-9	-9	-5	.	.
CCC(=O)NC(c1ccco1)c1cc(Cl)c2cccnc2c1O (centres undefined)	-4	100*	13	-5	0	9
CC(=O)c1ccc(N2CCN(C(=O)c3ccc(Cn4c(=S)[nH]c5ccc(N6CCOCC6)cc5c4=O)cc3)CC2)cc1	-40	-72	-66	4	1	3
CCCCOn1c(C)c(C(=O)OCC)c2c3nonc3ccc21	-18	10	-5	2	-1	1
Cc1ccc(NC(=O)c2ccc3c(c2)OCCO3)cc1C	.	74*	29	9	.	.
CCN(CC)S(=O)(=O)c1cc(NC(=O)C(=O)c2c(-c3ccccc3)cc3ccccn23)ccc1C	93*	23	-26	-2	-3	2
Clc1ccc(-n2nnnc2-c2ccccc2)cc1	4	.	-3	6	4	3
Oc1ccc(Nc2nc3ccccc3nc2Nc2ccc(O)cc2)cc1	87*	108*	55	21	93*	100*
COc1c(OC2OC(C(=O)O)C(O)C(O)C2O)cc(O)c2c(=O)cc(-c3ccccc3)oc12 (centres undefined)	6	13	-7	-1	19	29*
COc1ccc(NC(=S)/N=C(\N)Nc2nc(C)c3ccc(C)cc3n2)cc1	0	18	-6	13	3	43*
CS(=O)(=O)N(CC(N)=O)c1cccc(Br)c1	4	-14	-13	-3	1	93*
C/C(=N\NC(=O)c1cc2ccccc2cc1O)c1cc2ccccc2o1	.	-35	-30	-8	-2	-2
COc1ccc(-c2coc3cc4oc(=O)cc(-c5ccccc5)c4cc23)cc1F	90*	113*	-10	7	1	5
COc1ccc(CCN2CCC(Nc3nc4ccccc4n3Cc3ccc(F)cc3)CC2)cc1	3	103*	-29	4	75*	41*
Cc1cc(NC(c2cccnc2)c2ccc3cccnc3c2O)no1 (centres undefined)	54*	77*	28	18	1	-1
Cc1cccc(C(=O)Nc2cccc(C(=O)Nc3cc(C)ccn3)c2)c1	.	-20	-24	-4	.	.
SMILES	APP 5UTR inh	aSyn 5UTR inh	KLF5 inh	IEC-6 tox	Ba/F3 V617F tox	BaF3 tox
O=c1[nH]c(-c2cccnc2)nc2sc(-c3ccccc3)cc12	75*	-119	-6	4	-2	6
COCCn1c(=O)c2c(nc3n2CC(C)CN3CCc2ccccc2)n(C)c1=O (centres undefined)	.	67*	-15	3	.	.
C=CCn1c(O)c(N=NC(=S)Nc2cccc(OC)c2)c2ccccc21	35	50	-8	8	-4	2
CC(C)N1CCc2c(sc(N)c2C#N)C1	.	-3	.	.	.	.
CSc1ccc(Cl)c(C(=O)Nc2ccc(Cl)cn2)c1	24	31	-5	3	3	3
CN1CCN(c2ncnc3c2[nH]c2ccc(F)cc23)CC1	-4	-7	-20	4	1	8
COC(=O)c1cc(Br)ccc1NC(=O)CCNC(=O)c1ccco1	.	-12	1	-3	.	.
COc1cc(NC(=O)c2nccnc2N)cc(C(=O)Nc2cccc(C(F)(F)F)c2)c1	.	-6	.	.	.	.
CC[n+]1c(/C=C/Nc2ccccc2)oc2ccc(OC)cc21	-10	-13	-11	-2	11	20
COC(=O)C(Cc1ccccc1)NC(=O)CCc1c[nH]c2ccccc12 (centres undefined)	.	-19	-20	-8	.	.
O=C(c1cc(S(=O)(=O)N2CCC3(CC2)OCCO3)ccc1F)N1CCCCC1	9	-11	-8	3	1	2
COc1ccc(C(=O)NC(=O)Nc2cc(C)ccn2)cc1	-159	72*	-156	7	3	3
CC(=O)Nc1ccc(Nc2nc(C(F)(F)F)nc3c2nnn3Cc2ccccc2Cl)cc1	.	3	-33	-2	.	.
Cc1cc(-c2ccccc2)nc2[n+]1CCN2C	-12	-8	-6	-3	68*	62*
NC(=NCCCCCCN=C(N)/N=C(\N)Nc1ccc(Cl)cc1)/N=C(\N)Nc1ccc(Cl)cc1	.	96*	-12	4	.	.
O=C(COc1ccc(S(=O)(=O)N2CCOCC2)cc1)NCCN1CCOCC1	.	-22	-29	0	.	.
COC(=O)Oc1ccc(/C=C/C(=O)OC(C)C)cc1OC(=O)OC	37	-127	-101	13	71*	35*
Cc1ccc(C)c(NC(=S)NCc2ccc3[nH]c4c(c3c2)CCCC4)c1	47*	14	-2	0	1	8
COc1ccc(CNc2nc3ccccc3n2CCN2CCCCC2)cc1	-29	-22	-26	8	0	-1
C/C(=N\Nc1ncc(Cl)cc1Cl)c1ccccn1	70*	101*	-33	1	4	7
COc1ccc(N(C(=O)CCl)C(C(=O)NCCc2ccccc2)c2cccs2)cc1 (centres undefined)	16	-16	6	41*	102*	30*
CCC(C)[C@H](NS(=O)(=O)c1ccc(C)cc1)C(=O)N1CCC(C(=O)N2CCC(C(N)=O)CC2)CC1 (some centres undefined)	.	-9	-7	6	.	.
COC(=O)c1cn(C(=O)c2ccc(C)cc2)c2ccccc12	-2	-36	-42	-1	-2	0
CCOC(=O)C1=C(C)N(c2ccc(C)cc2)C(=O)/C1=C\c1ccc(O)c(OC)c1	.	-8	-2	1	-5	29*
O=C(Nc1cccc(S(=O)(=O)Nc2ccc(Cl)cc2)c1)c1ccc(Cl)nc1	2	-19	-8	13	41*	52*
COc1cc(NC(=O)Nc2ccc(Cl)c(Cl)c2)c(C(=O)O)cc1OC	.	7	-58	-2	-2	-4
CCC(C)N1CC(=O)N2C(c3ccc(OC)cc3OC)c3[nH]c4ccccc4c3C[C@H]2C1=O (some centres undefined)	.	3	-3	0	.	.
